# Measurements: PubChem BioAssay (NCI)
# About 83,000 compounds went through this panel and 20% of them were active in at least one assay; those are over-represented in the sample as a whole.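 Single-dose data. Exposure time 48 hours. Values below 10 considered active.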 Unmarked numbers belong to inactive results. The source made the active and inactive calls.
# Columns and labels:
# Test in all cases: NCI-60 one-dose screen, 48 h (100 = growth as untreated, 0 = no growth, -100 = all killed)
# Conditions in all cases: 10 µM unless noted
# T-47D breast = system: T-47D breast
# BT-549 breast = system: BT-549 breast
# MDA-MB-435 melanoma = system: MDA-MB-435 melanoma
# SW-620 colon = system: SW-620 colon
# MCF7 breast = system: MCF7 breast
# HCT-116 colon = system: HCT-116 colon
# HCC-2998 colon = system: HCC-2998 colon
# KM12 colon = system: KM12 colon
Compound,growth (T-47D breast),growth (BT-549 breast),growth (MDA-MB-435 melanoma),growth (SW-620 colon),growth (MCF7 breast),growth (HCT-116 colon),growth (HCC-2998 colon),growth (KM12 colon)
O=C(Nc1ccc(-n2ccc3c(NC(=O)c4ccccc4)ncnc32)cc1)c1ccc(Cl)c(C(F)(F)F)c1,30.4%,55.1%,18.2%,-3.54% (active),12.5%,-32% (active),48.2%,11.1%
O=C1CCC(c2c(O)cc(O)c3c(=O)c(O)c(-c4ccc(O)c(O)c4)oc23)N1 (stereo not drawn),83.6%,112%,110%,108%,95.2%,99.8%,89.4%,101%
COc1ccc(-c2nn(-c3ccc(NC(=O)c4ccc(Cl)c(C(F)(F)F)c4)cc3)cc2-c2ccncc2)cc1Cl,46.1%,40.5%,23.2%,16%,22.5%,15.8%,9.69% (active),14.8%
Cc1c(Cl)ccc2c(C(=O)Cl)cc(-c3ccccc3)nc12,90.9%,94.8%,98.3%,97.5%,87.6%,102%,109%,102%
COc1ccc(C2=NN(C(=O)COc3ccc(Cl)cc3)C(O)(c3cc(F)c(Cl)cc3Cl)C2)cc1OC (stereo not drawn),-51.1% (active),-76% (active),8.66% (active),-84.8% (active),7.79% (active),-69.1% (active),78.4%,60.4%
CCOC(=O)CSc1nnc(-c2cc3c([nH]c4ccccc43)c(-c3cccc(O)c3)n2)n1-c1ccc(C)cc1,-5.32% (active),101%,16.4%,67.1%,35.3%,50%,83.7%,76.3%
CCc1c(C)c2cc3c(c(C)c2oc1=O)OCC(=O)N3,58.6%,74.7%,74.5%,90.3%,82.1%,52.7%,90%,84.3%
NC(=S)NNC1CCCCC1,80%,88.4%,106%,99.7%,88.8%,91.8%,100%,99.9%
CC(=O)Cc1cccnc1,96.2%,92.4%,110%,97.1%,101%,81.6%,108%,105%
Cc1cc(C)c(O)c(C(=O)CC(Br)C(=O)O)c1 (stereo not drawn),92.9%,97.6%,102%,116%,66.6%,99.3%,93.3%,97.9%
Nc1nc(Cl)cc(NCc2ccc(CNc3cc(Cl)nc(N)n3)cc2)n1,69.2%,72.6%,106%,87.4%,103%,83.3%,101%,99%
N#Cc1c(N)nc(Cl)c(C#N)c1C(=O)c1ccccc1,42.4%,24.9%,14.6%,43.3%,18.9%,30.2%,76.5%,28%
CC1(C)N=C(N)N=C(N)N1c1cccc(CCCCc2ccccc2)c1,18.1%,-35.1% (active),-0.215% (active),25.3%,3.82% (active),2.07% (active),-9.45% (active),-42.8% (active)
Clc1ccc2c(c1)nnn1c3ncccc3c(Br)c21,60.7%,72.1%,95.2%,78.9%,64.2%,68.4%,108%,86.4%
NS(=O)(=O)c1ccc(Nc2nc(O)c(/C=C3\C=Nc4ccccc43)s2)cc1,99.3%,108%,107%,99.6%,94.2%,92.7%,116%,95.6%
CCCCNC(=O)Oc1ccc(/C(=C(/CC)Cc2ccccc2)c2ccc(OCCCN(C)C)cc2)cc1,60.7%,95.4%,83.3%,77.3%,27.9%,67.9%,88.3%,78.3%

Compound,growth (T-47D breast),growth (BT-549 breast),growth (MDA-MB-435 melanoma),growth (SW-620 colon),growth (MCF7 breast),growth (HCT-116 colon),growth (HCC-2998 colon),growth (KM12 colon)
COc1ccc2c(c1)nnc1c3cccnc3[nH]c21,6.14% (active),4.75% (active),13.8%,-12.5% (active),-43.5% (active),-74% (active),40.6%,30%
Nc1ncnc2c1c(-c1ccc(Oc3ccccc3)cc1)nn2C[C@H]1SSC[C@H]1O,-20.6% (active),38.9%,-74.6% (active),69.2%,-53.9% (active),-69.3% (active),11.2%,9.93% (active)
CCC1S/C(=N\N=C(/C)c2cccs2)N(c2ccccc2)C1=O (stereo not drawn),90.6%,112%,117%,96.1%,84.5%,90.2%,121%,115%
O=c1nc(N2CCOCC2)oc2c(-c3cccc4ccccc34)cccc12,79.7%,85.3%,101%,97.9%,89.8%,96.7%,109%,87.3%
CCN(CC)CCN1C(=O)c2c(c3c4ccccc4[nH]c3c3[nH]c4ccccc4c23)C1=O,81.8%,83%,95.6%,46.9%,62%,67%,53.1%,85.2%
Nc1ncnc2c1ncn2C1OC(COC(c2ccccc2)(c2ccccc2)c2ccccc2)C(O)C1O (stereo not drawn),103%,94%,99.6%,98%,94.2%,92.4%,78.9%,99.2%
C[C@]12CC[C@@H]3c4ccc(O)c(N)c4CC[C@H]3[C@@H]1CC[C@@H]2O,124%,99.3%,108%,122%,116%,89.9%,120%,103%
COc1ccc(Cl)cc1NC(=O)c1cc2c([nH]1)-c1nc(NC(=O)C(C)(C)C)sc1CC2,71.3%,71.7%,91%,62.6%,52.1%,12.4%,96.5%,83.2%
O=C(CSc1nnc(-c2cc3c([nH]c4ccccc43)c(-c3cccc(O)c3)n2)n1-c1ccccc1)c1ccccc1,53%,56%,-33.3% (active),50%,13.7%,29.7%,96%,60.1%
CN1CCN(CC(=O)N(C)c2ccc(N=C(c3ccccc3)c3c(O)[nH]c4ccc(C#N)cc34)cc2)CC1,69.4%,15.1%,23.9%,16.5%,12.7%,9.41% (active),39.8%,9.43% (active)
[2H]c1nc(Nc2ncc(F)c(-c3cc(F)c4nc(C)n(C(C)C)c4c3)n2)c([2H])c([2H])c1CN1CCN(CC)CC1,71.8%,55.4%,51.9%,33.8%,25.9%,20.6%,64.1%,31.9%
COc1cc2nc(C(=O)N3CCCCC3)cc(Nc3ccccc3)c2cc1OC,91.2%,102%,104%,107%,96.5%,99.9%,105%,99.3%
C=C1C(=O)O[C@H]2[C@H]1CC/C(COC(=O)c1ccc(Br)cc1)=C\CC[C@@]1(C)O[C@@H]21,-47% (active),-8.16% (active),-35.4% (active),-47.5% (active),-18.5% (active),-84.3% (active),87.3%,56.2%
CC(C)(C)OC(=O)NCc1cccc(N=C=S)c1,11.2%,10.3%,51%,60.2%,29.5%,56.2%,57%,51.6%
Cc1ccccc1C[P+](c1ccccc1)(c1ccccc1)c1ccccc1,26%,29.6%,14.6%,22.8%,10.8%,15.7%,12.2%,14.5%
